# ALOX15B inhib: blocks human 15-lipoxygenase 2 activity. O15296. purified 15hLO-2, xylenol orange hydroperoxide absorbance. Potency, µM (top dose mostly 57.1 µM), most hits filed as inhibitors. hit rate 0.56% among 110,000; also: nearly all actives have a fitted effect of over 60% in size
#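 Enzyme 50 nM, AA 45 uM, 25 mM Hepes pH 7.5 + 0.01% Triton X-100; cpd preinc 15 min RT, rxn 90 min RT; stop/detect with 200 uM XO + 300 uM Fe(II) in 50 mM H2SO4, 30 min; A573/A405.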
# 12-hLO inh: inhibitors of human 12-lipoxygenase (ALOX12); P18054; purified 12-hLO, xylenol orange hydroperoxide absorbance; Potency, µM (series often up to 57.1 µM), hits mostly inhibitors; hit rate 0.12% among 150,000; also: nearly all actives have a fitted effect of over 55% in size
# Target sequence (P18054 whole entry, looked up): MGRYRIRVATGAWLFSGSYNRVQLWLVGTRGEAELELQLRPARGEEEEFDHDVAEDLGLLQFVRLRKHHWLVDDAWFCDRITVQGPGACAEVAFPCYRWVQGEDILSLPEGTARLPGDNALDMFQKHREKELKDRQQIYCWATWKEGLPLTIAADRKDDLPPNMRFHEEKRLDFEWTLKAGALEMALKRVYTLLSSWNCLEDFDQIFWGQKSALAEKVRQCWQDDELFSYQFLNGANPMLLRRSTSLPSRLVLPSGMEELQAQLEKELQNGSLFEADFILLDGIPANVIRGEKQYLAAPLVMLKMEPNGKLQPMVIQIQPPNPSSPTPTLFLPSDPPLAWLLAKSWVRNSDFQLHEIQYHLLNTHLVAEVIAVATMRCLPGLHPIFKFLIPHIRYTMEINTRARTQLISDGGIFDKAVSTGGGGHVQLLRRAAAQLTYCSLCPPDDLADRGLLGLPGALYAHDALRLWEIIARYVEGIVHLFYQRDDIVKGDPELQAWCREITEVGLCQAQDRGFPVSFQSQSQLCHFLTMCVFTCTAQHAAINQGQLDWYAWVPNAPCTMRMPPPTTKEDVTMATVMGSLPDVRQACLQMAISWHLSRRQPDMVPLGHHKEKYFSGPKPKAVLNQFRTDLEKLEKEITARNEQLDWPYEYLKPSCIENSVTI
#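 Hydroperoxide output read as Fe(III)-xylenol orange absorbance, 573-to-405 nm ratio, after 30 min reaction with 40 uM arachidonic acid. Enzyme: 150 nM purified human 12hLO, 15 min compound preincubation; 25 mM Hepes pH 7.0, room temperature.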
# PNC assembly inh: perinucleolar compartment assembly inhibition; PC3M PTB-GFP, PNC prevalence imaging, 16 h; hits give low values; activity change (PNC), negative = inhibition, % at 10 µM; hit rate 3.1% among 140,000; AID 2417;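 active = readout at or below -70, meaning at least 70% loss of cells showing the perinucleolar compartment, a nuclear body marking cancer cells; inconclusive = readout between -30 and a set limit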
#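 PC3M cells stably expressing PTB-GFP, 750–1000 cells/well, treated 16 h at 37 °C with compound (23 nl of library stock), in duplicate. After paraformaldehyde fixation and Hoechst stain, imaged at 20x; PNC prevalence scored by image analysis.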
# Numbers stand for hits; . = inactive; ? = inconclusive; / = no result shown; [ ] = dose if it differs, or a comment. The list is not random: actives were taken first. Their share in the collection is about 3.1%. Unless noted, calls follow the shape of the dose curve; as a rule, active = well fitted curve in the direction sought with a large enough effect; inconclusive = small, poorly fitted or top-dose-only effect, or another doubt; inactive = no such curve, though single readings can be large; an effect the other way counts as inactive or inconclusive.
SMILES,ALOX15B inhib,12-hLO inh,PNC assembly inh
O=C(c1cnccn1)N1CCC2(CCN(Cc3ccccc3)CC2)CC1,.,.,/
CC(=O)Oc1ccc2c(C)cc(=O)[nH]c2c1,.,.,-114
CCN(CC)CC(O)COc1ccccc1C(=O)CCc1ccccc1 (centres undefined),.,.,-86
COc1ccccc1N1CCN(CC(=O)NCC2CCCO2)CC1 (centres undefined),/,.,-119
Cc1csc(B(O)O)c1,.,.,/
COc1ccc2cc3cc(C(=O)Nc4cc(OC)c(OC)c(OC)c4)oc3nc2c1,.,.,-105
CCCC(=O)Nc1ccccc1-c1nnn(CC(=O)Nc2ccc(OC)cc2)n1,.,.,-81
Cc1noc(C)c1C(=O)N1CCC2(CC1)CN(c1cccc(-c3ccccc3)c1)C2,.,.,/
CC1(C)CC(NC(=O)c2coc(=O)c(Br)c2)CC(C)(C)N1,.,.,-100
O=S(=O)(Cc1ccccc1)N1CCCC1,.,.,-100
C=CC[C@@H](C(=O)O)c1ccccc1,.[11.4 µM],.[11.4 µM],/
CC(=O)N1CCC[C@@]2(CCN(Cc3nccs3)C2)C1,.,.,/
CC(=O)N1N=C(c2ccco2)CC1c1ccc(Br)cc1 (centres undefined),/,.,.
CC1CCCC(C)N1C(=O)c1cc2ncc(CCCl)cn2n1 (centres undefined),/,.,-84
COc1cc(S(=O)(=O)N2CCOCC2)ccc1NC(=O)COC(=O)c1ccccn1,.,.,.
O=S(=O)(CC(CN1CCCC1)N1CCCC1)c1ccc2ccccc2c1 (centres undefined),/,.,-100
Cc1cc2ccccc2n1CCNC(=O)C(C)Oc1ccccc1 (centres undefined),.,.,-108
CC(C)CN1CC2(CCN(C(=O)c3csnn3)CC2)C1,.,.,/
O=C(CN1C(=O)c2ccccc2C1=O)Nc1nc(-c2cccc([N+](=O)[O-])c2)cs1,.,.,.
CCOc1cc(NC(=S)Nc2cccc(OC)c2)c(OCC)cc1NC(=O)C(C)C,/,.,-106
Cc1csc(SCC(=O)Nc2ccc(Cl)cn2)n1,.,.,?
CC(=O)OCC(=O)[C@@]1(O)CCC2C3CCC4=CC(=O)CC[C@]4(C)C3C(O)C[C@]21C (some centres undefined),.,.,/
COc1ccccc1CN1CCC2(CC1)CCN(C(=O)c1cccn1C)CC2,.,.,/
COCc1cc(C)nc2sc(C(=O)N3CCCC3)c(N)c12,.,.,-117
CC(Sc1nnnn1-c1ccccc1)C(=O)Nc1ccccc1-c1ccccc1 (centres undefined),/,.,-134
SMILES,ALOX15B inhib,12-hLO inh,PNC assembly inh
Nc1ncnc2c1ncn2C[C@@H](O)C(=O)O,.[11.4 µM],.[11.4 µM],/
O=[N+]([O-])c1ccc(S(=O)(=O)Nc2ccc(-c3csc(-c4ccccc4)n3)cc2)cc1,.,?,?
CCN(CC)CCn1cnc2c([nH]c3cccc(OC)c32)c1=O,.[11.4 µM],.,.
CN(C)c1ncc2nc(-c3cc(F)cc(F)c3)c(=O)n(Cc3ccc(F)cc3)c2n1,.,/,/
O=C(CN1C(=O)c2ccccc2C1=O)NN1C(=O)c2ccccc2C1=O,?,.,.
CCc1ccc(CCC(=O)O)nc1,.[11.4 µM],.[11.4 µM],/
O=C(NCc1ccccc1)c1cccc(COc2ccc(Cl)cc2)c1,.,?,.
COc1c2c(nc3ccccc13)O[C@@H]([C@@](C)(O)CO)C2,.,.,/
C[C@H]1C=C2C=C[C@H](C)[C@H](CC[C@@H]3C[C@@H](O)CC(=O)O3)[C@H]2[C@@H](OC(=O)[C@@H](C)CCO)C1,.,.,/
Cc1ccccc1C(=O)NC1CCN(Cc2nnnn2Cc2ccc(F)cc2)CC1,.,.,?
CCOC(=O)c1c(C)[nH]c(C)c1C(=O)CN1C(=O)NC(CC(C)C)C1=O (centres undefined),.,.,-94
C[C@H]1CCCC=CC2C[C@H](OC(=O)CN(C)C)C[C@@H]2[C@@H](O)/C=C\C(=O)O1 (some centres undefined),.[11.4 µM],.[11.4 µM],/
Cc1nc2cnc(N3CCOCC3)nc2n(Cc2cccs2)c1=O,.,.,/
COc1ccc2[nH]cc(CCNc3ncnc4ccc(-c5ccccc5OC)cc34)c2c1,.,/,/
CCCC[C@@H]1C[C@H]1C(NC(=O)Cc1ccccc1)c1ccc(-c2ccccc2)cc1 (some centres undefined),.,.,/
c1ccc(CCNCc2ccco2)nc1,.[11.4 µM],.[11.4 µM],/
O=C(O)[C@@H]1CCCNC1,.,.,/
CC1(C)CC(=O)C2=C(C1)N(c1cccc(Cl)c1)C(=O)NC2(C(F)(F)F)C(F)(F)F,/,.,-80.2
O=C(CN1CCN(c2ccc(F)cc2)CC1)NCC1CCCO1 (centres undefined),.,.,.
COc1cc(OC)cc(C(=O)Nc2nnc(NC(=S)Nc3ccccc3)s2)c1,/,.,-100
C[Si](C)(C)C#Cc1ccccc1NC(=S)Nc1ccccc1,.,.,/
COc1ccc(C(=O)Oc2ccc(C(C)=O)cc2)c(OC)c1,.,.,-83
O=C(CSc1nnc2scc(-c3ccc(Cl)cc3)n12)NCc1ccc2c(c1)OCO2,.,.,-86
CC(C)(C)C(=O)Nc1ccccc1C(=O)Nc1ccncc1,/,.,-100
O=C(O)C[C@H](Sc1ccccc1)c1ccccc1,.[11.4 µM],.[11.4 µM],/
SMILES,ALOX15B inhib,12-hLO inh,PNC assembly inh
COc1ccccc1-c1oc2ccccc2c(=O)c1OC,.,.,/
C[C@](N)(C(=O)O)c1ccc(-c2nn[nH]n2)cc1,.,.,/
Cn1c(=O)c2c(nc(NCc3ccc4c(c3)OCO4)n2Cc2ccccc2Cl)n(C)c1=O,.,.,.
O=C(O)c1ccccc1OP(=O)(O)O,.,.,/
COc1ccc(CN2C(=O)NC3(CCOc4ccccc43)C2=O)cc1F (centres undefined),/,.,-80
CCCCC[C@H](O)/C=C\[C@H]1[C@H](C/C=C\CCCC(=O)O)[C@@H](O)C[C@H]1O (tested in a mixture with another compound),.,.,/
Cc1ccc(Cn2c3ccccc3c3cn[nH]c(=O)c32)cc1,.,.,-108
CC1(C)CC(NC(=O)c2ccc3c(c2)OCO3)CC(C)(C)N1,.,.,.
C#CCCCCCCCCCCCC(=O)CC(O)COC(C)=O (centres undefined),.,.,/
COCCCNC(=O)CN(c1ccc(Cl)c(Cl)c1)S(C)(=O)=O,.,.,?
N#Cc1cc(-c2ccccc2)nc(Oc2ccccc2)n1,/,.,.
Cc1cnc(CNc2ccnc(-c3cccc(NS(C)(=O)=O)c3)n2)cn1,.,/,/
O=C(O)c1cccc(Cn2cc(Cl)cn2)c1,.,.,.
CC(=O)Nc1ccc(NC(=O)c2ccccc2Sc2ccc([N+](=O)[O-])cc2Cl)cc1,/,.,-80
COc1ccc2c(CCNC(=O)c3ccco3)c[nH]c2c1,.,.,-114
